Here are results for four compounds from PubChem BioAssay (NCATS).

The target of assay [1] is Lysosomal acid glucosylceramidase (Homo sapiens) (UniProt P04062). The experiment in a line: Glucocerebrosidase-p2 (AID 348; in the data active means potency below about 10 µM; further: potency means the concentration at half of the fitted maximal effect). The conditions noted are these: purified GBA, blue fluorogenic substrate, 40 min. The essentials:
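Normal human glucocerebrosidase (0.2 nM) with blue fluorogenic substrate (80 uM final) in citrate/phosphate pH 5.9 with 10mM sodium taurocholate, 0.01% tween-20; 40 min RT, NaOH/glycine stop; fluorescence Ex 365/Em 440; AC50 from a titration from 0.6 nM upwards.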

Assay [2] addresses Glucocorticoid receptor (Homo sapiens) (UniProt P04150). In words: GR-GFP Redistribution (AID 450;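 active means compounds whose dose series gives a full or clear partial fitted curve of increased nuclear translocation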; further: potency means the concentration at half of the fitted maximal effect). The following applies: U2OS GR-GFP nuclear translocation, laser cytometry, 2 h.
Assay [3] shares this target. The experiment in a line: GR-EFC Redistribution (AID 451; calls by dose curve; further: potency means the concentration at half of the fitted maximal effect). The conditions noted are these: CHO-K1 GR-EFC translocation, beta-gal luminescence, 2 h. The essentials:
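CHO-K1 cells stably expressing nuclear-localized β-gal enzyme acceptor and GR fused C-terminally to the enzyme donor fragment; ligand-driven nuclear translocation restores β-gal by complementation. Compounds titrated up to 46 uM final, 2 h at 37 °C; luminescence read.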

Assay [4] has as its target Mitogen-activated protein kinase 10 (Mus musculus) (UniProt Q61831). The experiment in a line: JNK3 AlphaScreen Assay (AID 530; active means well fitted curve in either direction with a large enough effect, not every such curve was filed as active;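 further: kinase came from lysate of stimulated human HepG2 cells; on the % scale 0 is the no-effect control and ±100 the full control effect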). The conditions noted are these: JNK3 lysate, c-Jun phosphorylation; series mostly up to 57.1 µM. The essentials: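 Biotinylated GST-cJun(1-79) served as substrate for JNK3 in HepG2 lysates stimulated with IL-1beta and TNF-alpha. ATP was 10 uM final, pH 7.6. Ser73 phosphorylation was quantified by AlphaScreen (680 nm excitation).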
(In Alpha technology, singlet oxygen from a donor bead excites a nearby acceptor bead.)

Assay [5] concerns the target Cytochrome P450 3A4 (Homo sapiens) (UniProt P08684). The experiment in a line: qHTS Assay for Activators of Cytochrome P450 3A4 (AID 885). Further: nearly all actives have a fitted effect of over 65% in size. The following applies: recombinant CYP3A4, Luciferin-PPXE luminescence, 60 min; series mostly up to 57.1 µM. The essentials: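 Activators are scored by enhanced luminescence from CYP3A4 conversion of luciferin-PPXE (25uM, equal to KM) to luciferin, after 60 min at RT with an NADPH-regenerating system.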

The nature of assay [6]: qHTS Assay for Identification of Small Molecule Agonists for Hypoxia Response Element Signaling Pathway (AID 914; active means well fitted activation curve with a large enough effect in the signal ratio, with a control signal flat, not every such curve was filed as active; the % refers to the signal ratio; further: potency means the concentration at half of the fitted maximal effect). The following applies: ME-180 HRE-bla reporter, beta-lactamase ratio, CoCl2, 17 h; activation: hits give high values. In outline:
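Read-out: CCF4 FRET ratio of 460nm to 530nm emission (excitation 405nm) after 2.5 hours at room temperature, taken from HRE-bla ME-180 cells that had been exposed to compound and EC50 CoCl2 for 17 hours.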

In assay [7] the target is Dual specificity protein kinase CLK4 (Homo sapiens) (UniProt Q9HAZ1). The experiment in a line: qHTS Assay for Inhibitors of CDC-like Kinase 4 (Kinase-Glo Assay) (AID 1770). Further: nearly all actives have a fitted effect of over 65% in size. Further: potency means the concentration at half of the fitted maximal effect. The following applies: recombinant Clk4, Kinase-Glo ATP depletion luminescence; series mostly up to 66.7 µM. The essentials: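 25 nM Clk4 with 100 uM RS repeat peptide and 1 uM ATP (final) in Tris pH7.5, 10 mM MgCl2, 4.5 h at room temperature. Remaining ATP measured by Kinase-Glo luciferase luminescence.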

The target is the same in assay [8]. In words: qHTS Assay for Inhibitors of CDC-like Kinase 4 (ADP-Glo Assay) (AID 1771). Further: nearly all actives have a fitted effect of over 70% in size. Further: potency means the concentration at half of the fitted maximal effect. The following applies: recombinant CLK4, ADP-Glo luminescence; series mostly up to 80 µM. In outline:
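25 nM Clk4, 100 uM RS peptide, 1 uM ATP (final); 2 mM MgCl2, 0.5 mM EGTA, 2.5 mM DTT, 0.01% Triton X-100; 1 hr RT. ADP-Glo readout: ATP depletion 45 min, conversion/luciferase 30 min, luminescence.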
(qHTS replaces the single test concentration by a dilution series.)

Assay [9] has the same target. The experiment in a line: qHTS Assay for Inhibitors of CDC-like Kinase 4 (ADP-FP Assay) (AID 1795). Further: nearly all actives have a fitted effect of over 60% in size. Further: potency means the concentration at half of the fitted maximal effect. The conditions noted are these: Transcreener ADP fluorescence polarization; series mostly up to 50 µM. In outline: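 Recombinant Clk4 (6.25 nM) phosphorylated 100 uM RS repeat peptide with 1 uM ATP in 25 mM Tris pH 7.5, 10 mM MgCl2, 0.5 mM EGTA, 2.5 mM DTT, 0.01% Triton X-100 for 1 h. ADP was detected by Transcreener ADP2 competitive fluorescence polarization after 30 min at room temperature.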

Assay [10] has as its target Ubiquitin carboxyl-terminal hydrolase 1 (Homo sapiens) (UniProt O94782). The experiment in a line: Inhibitors of USP1/UAF1: Pilot qHTS (AID 504865).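 Further: rhodamine fluorescence freed from ubiquitin-rhodamine substrate followed over time; top concentration of the series differs between compounds; on the % scale 0 is the no-effect control and ±100 the full control effect; nearly all actives have a fitted effect of over 35% in size.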 The following applies: purified USP1/UAF1, Ub-rhodamine cleavage fluorescence; series mostly up to 54.9 µM. The essentials: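 USP1/UAF1 complex at 1 nM preincubated 15 min at room temperature with compound, then Ub-Rho substrate added at 150 nM final. Fluorescence (480/540 nm) read kinetically in 50 mM HEPES pH 7.8, 0.5 mM EDTA, 1 mM TCEP, 0.1 mg/ml BSA, 0.01% Tween-20.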

A short description of assay [11]: Primary qHTS for small molecule stabilizers of the endoplasmic reticulum resident proteome: Secreted ER Calcium Modulated Protein (SERCaMP) assay (AID 1508630). Further: on the % scale 0 is the no-effect control and ±100 the full control effect. The following applies: SH-SY5Y GLuc-SERCaMP (Gaussia luciferase released on ER calcium loss) secretion, thapsigargin, luminescence; series mostly up to 38.4 µM. The essentials: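 The SH-SY5Y reporter protocol was run at 3 concentrations up to 38.3 uM (primary) or 11 concentrations (follow-up): 16 h compound, 100 nM thapsigargin for 4 h, then extracellular luciferase luminescence.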

Assay [12] has as its target 3',5'-cyclic-AMP phosphodiesterase 4B (Homo sapiens) (UniProt Q07343). The experiment in a line: qHTS Assay for Inhibitors of PDE-IV (AID 607; active means well fitted activation curve with a large enough effect in the main read-out, with a control signal flat, not every such curve was filed as active; further: % of control where 0% means no effect). The following applies: HEK293 ACTOne CNG channel cells, membrane potential fluorescence; series mostly up to 22.9 µM. In outline: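 The readout is membrane depolarisation from a cAMP-sensing CNG channel, detected with a potential dye at ex 535/em 590. Cells were HEK293-derived (endogenous PDE-IV) at 1000 cells/well, titrated up to 22.9 uM final.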

The nature of assay [13]: AP1 Signaling Pathway (AID 357; active means well fitted curve in either direction with a large enough effect, not every such curve was filed as active; further: on the % scale 0 is the no-effect control and ±100 the full control effect). The following applies: ME-180 AP-1-bla reporter, EGF-induced, beta-lactamase ratio, 5 h; at 7.69 µM (top of the series) unless noted. The essentials:
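AP-1-bla ME-180 cells with beta-lactamase reporter under AP-1 response element, stimulated with EC50 EGF; compounds titrated, 5 hours at 37 degrees Celsius. CCF4 read at 460/530 nm ratio; positive and negative modulators judged by AC50.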

Assay [14] has as its target Cytochrome P450 1A2 (Homo sapiens) (UniProt P05177). The experiment in a line: p450-cyp1a2 (AID 410; calls by dose curve; further: potency means the concentration at half of the fitted maximal effect). The conditions noted are these: recombinant CYP1A2, luciferin-ME demethylation, luminescence; series mostly up to 57 µM. In outline: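 20nM CYP1A2, 100uM Luciferin-ME (=Km), 100mM KPO4; cpd 10 min RT; +NADPH regen, 60 min RT; stop/detect 20 min; luminescence. Normalized to furafylline 57 uM = full inhibition.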

Assay [15] is described as follows: NFAT Signaling Pathway (AID 444; active means well fitted curve in either direction with a large enough effect, not every such curve was filed as active;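 further: carbachol stimulus at about its EC50 of 1 µM final; on the % scale 0 is the no-effect control and ±100 the full control effect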). The conditions noted are these: Jurkat NFAT-bla M1, carbachol, beta-lactamase ratio, 5 h; at 7.69 µM (top of the series) unless noted. The essentials:
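Jurkat cells carrying an NFAT-driven β-lactamase reporter and co-transfected muscarinic M1 receptor were treated with compound plus carbachol (1 uM final, an EC50 level) for 5 h at 37 °C. CCF4 loading followed for 1 h at RT; 460/530 nm ratio gave %activity.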

The nature of assay [16]: Stat Signaling Pathway (AID 446; active means well fitted curve in either direction with a large enough effect, not every such curve was filed as active). The conditions noted are these: ME-180 (cervical carcinoma) SIE beta-lactamase reporter, IL-6 stimulated, 5 h; at 7.69 µM (top of the series) unless noted. The essentials:
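Emission at 460 and 530 nm (excitation 405 nm) reports SIE-controlled beta-lactamase in ME-180 cells. Cells received compound with 40 pM IL-6 for 5 hrs at 37 C; data scaled between 300 pM IL-6 and 125 nM JAK-inhibitor controls.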

For assay [17], the target named is Cytochrome P450 2C9 (Homo sapiens) (UniProt P11712). In words: qHTS Assay for Inhibitors and Substrates of Cytochrome P450 2C9 (AID 883). Further: potency means the concentration at half of the fitted maximal effect; nearly all actives have a fitted effect of over 60% in size. The following applies: recombinant CYP2C9, luciferin-H luminescence, 60 min; series mostly up to 57.1 µM. In outline: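 A luminogenic readout tracked human CYP2C9 (10nM) converting deoxyluciferin (100uM, at KM) in 25mM KPO4 during 60 min at 37C with regenerated NADPH. Values normalized to 57uM sulphaphenazole as complete inhibition.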

Assay [18] addresses Cytochrome P450 3A4 (Homo sapiens) (UniProt P08684). In words: qHTS Assay for Inhibitors and Substrates of Cytochrome P450 3A4 (AID 884). Further: potency means the concentration at half of the fitted maximal effect; nearly all actives have a fitted effect of over 50% in size. The following applies: recombinant CYP3A4, Luciferin-PPXE luminescence; series mostly up to 57.1 µM. In outline: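 Luminescent readout of luciferin produced by CYP3A4 (20 nM) dealkylation of Luciferin-PPXE, 25 uM (its KM). NADPH-driven reaction ran 60 min at RT after 10 min compound preincubation; data scaled to 57 uM ketoconazole as 100% inhibition.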

For assay [19], the target named is Cytochrome P450 2D6 (Homo sapiens) (UniProt P10635). In words: qHTS Assay for Inhibitors and Substrates of Cytochrome P450 2D6 (AID 891). Further: potency means the concentration at half of the fitted maximal effect; nearly all actives have a fitted effect of over 60% in size. The following applies: recombinant CYP2D6, luciferin-ME EGE luminescence; series mostly up to 57.1 µM. The essentials: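 Luminescent read-out of luciferin formed by 5 nM human CYP2D6 demethylating 30 uM Luciferin-ME EGE (Km level) over 60 min at room temperature after NADPH regeneration addition. Data normalized to full inhibition by 1.43 uM quinidine.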

Assay [20] concerns the target Cytochrome P450 2C19 (Homo sapiens) (UniProt P33261). The experiment in a line: qHTS Assay for Inhibitors and Substrates of Cytochrome P450 2C19 (AID 899). Further: potency means the concentration at half of the fitted maximal effect; nearly all actives have a fitted effect of over 60% in size. The conditions noted are these: recombinant CYP2C19, luciferin-H EGE luminescence; series mostly up to 57.1 µM. In outline:
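NADPH-dependent conversion of Luciferin-H EGE (10uM, at KM) by 5nM enzyme in 50mM KPO4, 60 min at 37C following 10 min compound preincubation. Stopped with luciferin detection buffer; luminescence read after 20 min.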

The structures appear in SMILES notation. Unmarked numbers belong to inactive results. Records with an inconclusive call do not appear. The source made the active and inactive calls. Unless noted, the call rests on the fitted dose curve; in most records, active means well fitted curve in the direction sought with a large enough effect; inconclusive means small, poorly fitted or top-dose-only effect, or another doubt; inactive means no such curve, though single readings can be large; an effect the other way counts as inactive or inconclusive. Some results are limits rather than exact numbers.

Sequence of Dual specificity protein kinase CLK4 (Homo sapiens) (Q9HAZ1 whole entry, looked up): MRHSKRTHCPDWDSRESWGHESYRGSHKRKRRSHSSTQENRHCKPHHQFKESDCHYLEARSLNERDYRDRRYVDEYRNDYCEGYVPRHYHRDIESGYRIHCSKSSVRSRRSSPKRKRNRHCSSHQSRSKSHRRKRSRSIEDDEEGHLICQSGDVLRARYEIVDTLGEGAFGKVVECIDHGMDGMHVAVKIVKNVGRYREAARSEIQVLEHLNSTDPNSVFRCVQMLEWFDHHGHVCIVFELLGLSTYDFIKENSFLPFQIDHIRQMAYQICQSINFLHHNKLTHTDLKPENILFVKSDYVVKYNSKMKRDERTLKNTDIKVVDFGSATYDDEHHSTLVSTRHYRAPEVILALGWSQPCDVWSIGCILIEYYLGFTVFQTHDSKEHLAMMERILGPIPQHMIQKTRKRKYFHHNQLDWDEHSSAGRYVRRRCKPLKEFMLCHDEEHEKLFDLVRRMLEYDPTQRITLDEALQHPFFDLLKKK
Sequence of 3',5'-cyclic-AMP phosphodiesterase 4B (Homo sapiens) (Q07343 whole entry, looked up): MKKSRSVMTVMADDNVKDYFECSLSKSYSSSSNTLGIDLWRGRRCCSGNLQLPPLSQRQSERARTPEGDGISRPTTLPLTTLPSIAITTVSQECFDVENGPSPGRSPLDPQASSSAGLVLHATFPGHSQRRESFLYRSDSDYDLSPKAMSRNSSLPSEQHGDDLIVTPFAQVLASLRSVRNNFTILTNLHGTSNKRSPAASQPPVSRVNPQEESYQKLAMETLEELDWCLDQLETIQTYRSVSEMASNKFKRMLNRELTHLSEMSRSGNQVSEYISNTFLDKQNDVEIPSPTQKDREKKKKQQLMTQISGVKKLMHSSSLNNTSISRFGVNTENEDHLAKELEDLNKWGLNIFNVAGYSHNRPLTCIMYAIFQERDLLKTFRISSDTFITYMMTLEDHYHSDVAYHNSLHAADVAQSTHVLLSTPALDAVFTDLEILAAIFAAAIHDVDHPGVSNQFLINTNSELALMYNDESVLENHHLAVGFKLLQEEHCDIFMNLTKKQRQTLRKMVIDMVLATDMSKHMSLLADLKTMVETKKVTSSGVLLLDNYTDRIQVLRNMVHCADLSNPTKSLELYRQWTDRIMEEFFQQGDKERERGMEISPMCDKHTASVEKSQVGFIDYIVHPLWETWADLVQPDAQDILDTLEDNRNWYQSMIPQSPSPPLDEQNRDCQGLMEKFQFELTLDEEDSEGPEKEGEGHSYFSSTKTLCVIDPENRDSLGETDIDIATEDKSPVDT
Sequence of Glucocorticoid receptor (Homo sapiens) (P04150 whole entry, looked up): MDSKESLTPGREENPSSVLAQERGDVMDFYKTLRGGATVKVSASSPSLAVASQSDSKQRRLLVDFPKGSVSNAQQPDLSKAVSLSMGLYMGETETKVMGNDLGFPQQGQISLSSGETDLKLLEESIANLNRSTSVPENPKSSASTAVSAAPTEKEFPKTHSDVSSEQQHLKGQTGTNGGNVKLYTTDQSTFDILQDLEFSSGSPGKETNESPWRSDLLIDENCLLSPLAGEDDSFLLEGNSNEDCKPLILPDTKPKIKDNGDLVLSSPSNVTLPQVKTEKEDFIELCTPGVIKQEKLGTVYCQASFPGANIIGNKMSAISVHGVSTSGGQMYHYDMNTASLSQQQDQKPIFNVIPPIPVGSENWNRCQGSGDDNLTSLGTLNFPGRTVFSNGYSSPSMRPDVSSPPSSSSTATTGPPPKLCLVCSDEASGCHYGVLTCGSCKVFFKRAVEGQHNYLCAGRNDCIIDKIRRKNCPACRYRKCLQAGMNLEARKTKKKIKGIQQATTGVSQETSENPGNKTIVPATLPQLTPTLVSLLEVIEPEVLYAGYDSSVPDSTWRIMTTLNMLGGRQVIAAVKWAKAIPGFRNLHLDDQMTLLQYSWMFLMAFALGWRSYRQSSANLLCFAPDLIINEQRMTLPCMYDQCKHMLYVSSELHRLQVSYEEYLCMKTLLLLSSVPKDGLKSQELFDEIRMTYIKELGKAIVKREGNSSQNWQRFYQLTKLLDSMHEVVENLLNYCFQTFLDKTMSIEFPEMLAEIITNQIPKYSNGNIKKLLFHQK
Sequence of Ubiquitin carboxyl-terminal hydrolase 1 (Homo sapiens) (O94782 whole entry, looked up): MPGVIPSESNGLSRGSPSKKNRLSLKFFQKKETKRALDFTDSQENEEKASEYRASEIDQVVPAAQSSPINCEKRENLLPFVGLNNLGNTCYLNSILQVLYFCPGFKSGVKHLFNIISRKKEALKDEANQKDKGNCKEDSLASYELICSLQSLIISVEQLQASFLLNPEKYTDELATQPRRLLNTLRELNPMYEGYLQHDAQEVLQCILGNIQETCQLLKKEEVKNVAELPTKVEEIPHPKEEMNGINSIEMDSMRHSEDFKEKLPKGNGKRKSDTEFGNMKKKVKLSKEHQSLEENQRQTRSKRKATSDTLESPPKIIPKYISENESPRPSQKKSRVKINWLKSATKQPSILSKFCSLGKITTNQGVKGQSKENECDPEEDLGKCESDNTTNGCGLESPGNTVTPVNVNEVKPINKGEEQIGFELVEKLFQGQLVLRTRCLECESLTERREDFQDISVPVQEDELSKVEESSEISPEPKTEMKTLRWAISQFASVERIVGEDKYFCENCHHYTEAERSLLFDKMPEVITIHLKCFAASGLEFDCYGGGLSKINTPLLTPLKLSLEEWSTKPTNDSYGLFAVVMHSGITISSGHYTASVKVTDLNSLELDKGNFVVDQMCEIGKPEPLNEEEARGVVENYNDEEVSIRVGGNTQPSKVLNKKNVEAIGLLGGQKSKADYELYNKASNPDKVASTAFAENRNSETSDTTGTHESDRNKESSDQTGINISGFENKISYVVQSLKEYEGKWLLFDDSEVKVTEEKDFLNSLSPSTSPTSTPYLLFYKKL
Sequence of Cytochrome P450 3A4 (Homo sapiens) (P08684 whole entry, looked up): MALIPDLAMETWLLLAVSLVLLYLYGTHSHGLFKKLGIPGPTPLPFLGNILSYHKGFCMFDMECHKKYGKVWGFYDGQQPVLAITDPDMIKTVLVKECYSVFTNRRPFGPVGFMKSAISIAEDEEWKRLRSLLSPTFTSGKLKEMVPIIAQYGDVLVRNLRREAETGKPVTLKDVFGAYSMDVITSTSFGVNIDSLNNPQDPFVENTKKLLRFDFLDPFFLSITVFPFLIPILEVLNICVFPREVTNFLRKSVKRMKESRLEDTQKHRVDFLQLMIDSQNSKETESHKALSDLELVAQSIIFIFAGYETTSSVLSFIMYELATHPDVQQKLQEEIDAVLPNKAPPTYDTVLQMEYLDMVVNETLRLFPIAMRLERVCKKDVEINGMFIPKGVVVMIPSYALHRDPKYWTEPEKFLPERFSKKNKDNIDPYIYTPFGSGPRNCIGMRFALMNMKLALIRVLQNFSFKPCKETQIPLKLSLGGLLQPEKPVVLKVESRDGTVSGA
Sequence of Lysosomal acid glucosylceramidase (Homo sapiens) (P04062 whole entry, looked up): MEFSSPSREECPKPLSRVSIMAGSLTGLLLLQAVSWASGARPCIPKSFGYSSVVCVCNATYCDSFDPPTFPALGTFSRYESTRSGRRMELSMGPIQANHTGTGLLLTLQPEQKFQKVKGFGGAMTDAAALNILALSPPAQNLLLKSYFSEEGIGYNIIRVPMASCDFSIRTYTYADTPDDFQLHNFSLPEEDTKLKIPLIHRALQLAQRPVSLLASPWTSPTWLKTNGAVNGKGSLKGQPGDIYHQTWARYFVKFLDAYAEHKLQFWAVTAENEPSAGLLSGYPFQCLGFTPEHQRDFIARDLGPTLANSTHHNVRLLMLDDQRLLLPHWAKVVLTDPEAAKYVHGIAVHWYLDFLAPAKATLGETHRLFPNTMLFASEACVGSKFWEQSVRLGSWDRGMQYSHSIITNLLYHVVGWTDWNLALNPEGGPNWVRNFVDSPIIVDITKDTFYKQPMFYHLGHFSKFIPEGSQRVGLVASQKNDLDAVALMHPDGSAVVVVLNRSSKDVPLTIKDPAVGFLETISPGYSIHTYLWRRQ
Sequence of Cytochrome P450 1A2 (Homo sapiens) (P05177 whole entry, looked up): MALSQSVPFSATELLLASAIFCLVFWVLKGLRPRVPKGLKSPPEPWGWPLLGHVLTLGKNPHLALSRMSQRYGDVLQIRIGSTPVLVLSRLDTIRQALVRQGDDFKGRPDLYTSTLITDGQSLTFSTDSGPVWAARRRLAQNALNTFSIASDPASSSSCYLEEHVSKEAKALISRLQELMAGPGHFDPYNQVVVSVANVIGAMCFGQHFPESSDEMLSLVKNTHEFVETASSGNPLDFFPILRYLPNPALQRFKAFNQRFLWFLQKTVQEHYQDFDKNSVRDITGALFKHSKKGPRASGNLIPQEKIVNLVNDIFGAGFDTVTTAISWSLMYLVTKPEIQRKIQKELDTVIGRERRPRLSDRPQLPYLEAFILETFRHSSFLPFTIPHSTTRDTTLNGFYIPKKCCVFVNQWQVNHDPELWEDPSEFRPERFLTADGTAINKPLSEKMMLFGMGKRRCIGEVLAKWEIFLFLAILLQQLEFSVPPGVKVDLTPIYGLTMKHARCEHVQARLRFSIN
Sequence of Cytochrome P450 2C9 (Homo sapiens) (P11712 whole entry, looked up): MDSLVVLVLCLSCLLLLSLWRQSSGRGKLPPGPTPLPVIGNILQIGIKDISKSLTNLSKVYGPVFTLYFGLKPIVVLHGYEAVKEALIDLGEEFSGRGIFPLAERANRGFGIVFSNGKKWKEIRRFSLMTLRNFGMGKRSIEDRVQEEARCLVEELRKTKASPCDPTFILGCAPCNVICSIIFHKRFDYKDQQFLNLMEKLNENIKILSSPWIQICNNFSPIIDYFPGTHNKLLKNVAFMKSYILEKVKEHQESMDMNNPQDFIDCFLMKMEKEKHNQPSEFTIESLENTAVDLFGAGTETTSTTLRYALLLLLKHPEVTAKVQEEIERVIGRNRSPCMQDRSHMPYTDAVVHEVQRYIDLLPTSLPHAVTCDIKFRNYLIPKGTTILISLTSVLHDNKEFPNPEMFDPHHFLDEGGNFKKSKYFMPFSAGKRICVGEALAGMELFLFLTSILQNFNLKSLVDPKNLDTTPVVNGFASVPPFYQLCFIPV

`CCNc1ncc2nc(-c3ccccc3)c(=O)n(Cc3cccc(OC)c3)c2n1`: the Potency in [1] is more than 11.4 µM; in assay [2] it was more than 9.22 µM; in [3] it was more than 46 µM; in assay [6] it was 3.16 µM (active). For the same compound, the Potency entry in [4], in [5], in assay [7], in assay [8], in assay [9] and in assay [10] was “inactive” in each case. Moreover, the result in [11] was inactive.
As to `COc1cccc(Cn2c(=O)c(-c3ccc(Cl)cc3)nc3cnc(N4CCOCC4)nc32)c1`, the Potency in assay [1] was more than 11.4 µM; in assay [2] it was more than 9.22 µM; in [3], more than 46 µM; in assay [6], 1.58 µM (active). The Potency result in assay [4], in [12], in [7], in [8], in assay [9] and in assay [10] was “inactive” throughout. Further, the outcome in assay [11] was inactive.
Consider `COc1ccc(-n2c(=O)c(CCc3ccccc3)nc3cnc(N4CCOCC4)nc32)cc1`, for which the activity change, negative = inhibition in assay [13] is -17%; in assay [15], -7.5%. The Potency in [14] was 15.8 µM (active); in assay [2], more than 9.22 µM; in assay [3], more than 46 µM. Moreover, the activity, negative = inhibition in assay [16] is -13.2%. The Potency entry in assay [4], in assay [12], in [5], in [7], in assay [8] and in assay [9] was “inactive” each time. In addition, in assay [10], the Potency result was “inactive”. Further, the result in assay [11] was inactive.
As to `COc1ccc2[nH]cc(CCNc3ncncc3-c3cccc(NS(C)(=O)=O)c3)c2c1`, the figures for the activity change, negative = inhibition in [13] and in [15] were -19.1% and 15.3%, respectively. In addition, the Potency is 12.6 µM (active) in assay [14]; more than 46 µM in assay [2]; more than 46 µM in assay [3]; 0.398 µM (active) in [17]; 0.398 µM (active) in [18]; 3.16 µM (active) in assay [19]. In addition, the Potency was 5.01 µM (active) in [20], 25.1 µM (active) in [7], 35.5 µM (active) in assay [8] and 10 µM (active) in assay [9]. The activity, negative = inhibition in assay [16] was -18.7%. The Potency entry in [4], in assay [12], in assay [5] and in assay [10] was “inactive” throughout. The result in assay [11] was inactive.
